Screening data from PubChem.
Shown are actives, neighbours in structure and some others; about 21% of the full set was active somewhere.
Pf growth 48h = Primary qHTS for delayed death inhibitors of the malarial parasite plastid, 48 hour incubation; P. falciparum luciferase growth in erythrocytes, 48 h; Potency, µM (series often up to 28.7 µM), for the others: at the highest dose activity change, negative = inhibition, usual class: inhibitors; 5.9% of 310,000 active; active = well fitted inhibition curve with a large enough effect; inconclusive = small, poorly fitted or top-dose-only effect, or another doubt; inactive = no such curve, though single readings can be large or run the other way; also: potency is read from the fitted curve at half-maximal effect; % is scaled to controls: 0 for no effect and ±100 for the full control effect
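Luciferase-expressing P. falciparum in infected erythrocytes (2% hematocrit, 0.1% parasitemia final) in RPMI 1640/0.5% Albumax were exposed to compound for 48 hours at 37 C, 5% CO2; growth read as luminescence.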
Pf growth 96h = Primary qHTS for delayed death inhibitors of the malarial parasite plastid, 96 hour incubation; Potency, µM (top dose mostly 28.7 µM), inactives show at the top dose activity change, negative = inhibition, actives largely listed as inhibitors; 6.9% of 320,000 active; P. falciparum luciferase reporter growth, 96 h; active = well fitted inhibition curve with a large enough effect; inconclusive = small, poorly fitted or top-dose-only effect, or another doubt; inactive = no such curve, though single readings can be large or run the other way; also: potency is read from the fitted curve at half-maximal effect; % is scaled to controls: 0 for no effect and ±100 for the full control effect
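96 h incubation, 37 C, 5% CO2, of luciferase-reporter P. falciparum-infected RBCs (2% hematocrit, 0.05% parasitemia final) with test compounds; endpoint luminescence.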
CHX counter = Cycloheximide Counterscreen for Small Molecule Inhibitors of Shiga Toxin. cell reporter, cycloheximide protein synthesis inhibition counterscreen. max response, %. 12% of 300,000 active; in the data active = max response mostly above about 13%, no sharp cut-off; inactive = mostly below about 14%; also: read at 38.3 µM for the half of the compounds with a filed dose; 0% is about no effect
Shiga toxin inh = A qHTS for Small Molecule Inhibitors of Shiga Toxin; Vero cells, Shiga toxin protein synthesis inhibition reporter; inhibition, % at 38.7 µM; 9.2% of 290,000 active; AID 2315, 2010; in the data active = inhibition mostly above about 28%, no sharp cut-off; inactive = mostly below about 43%; also: 0% is about no effect
NS1 function inh = qHTS Assay for Inhibitors of Influenza NS1 Protein Function; Potency, µM (highest dose often 46.1 µM), inactives show top-dose activity, positive = more growth; 0.4% of 270,000 active; also: potency is read from the fitted curve at half-maximal effect; actives are rising curves; nearly all actives have a fitted effect of over 50% in size
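Growth recovery, yeast-based: influenza A NS1 expressed in S. cerevisiae causes slow growth, and suppressors are detected by OD600. The parent strain without NS1 is used as positive control.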
SARS PLpro yeast = qHTS of Yeast-based Assay for SARS-CoV PLP | Potency, µM (series often up to 32.9 µM), for the others: at the top dose activity, positive = growth rescue, actives largely listed as activators | 0.19% of 330,000 active | S. cerevisiae expressing SARS-CoV PLpro, growth rescue; also: potency is read from the fitted curve at half-maximal effect; 0% is about no effect; nearly all actives have a fitted effect of over 55% in size
Numbers without * were called inactive; ? = inconclusive; . = not tested or not shown; [ ] = remark or other dose. Unless noted, calls follow the shape of the full dose curve.

SMILES | Pf growth 48h | Pf growth 96h | CHX counter | Shiga toxin inh | NS1 function inh | SARS PLpro yeast
O=C1CCCC2=C1C(c1cccs1)Nc1ccc3ncccc3c12 (stereo not drawn) | 43% | 45% | -6 | 19 | -6% | 0%
CC(NC(=O)C(=O)NN=C1CCCC1)c1ccccc1 (stereo not drawn) | 22% | 30% | -3 | -4 | 6% | 1%
Cc1nc(-c2ccc(S(=O)(=O)NCc3ccccn3)s2)cs1 | 29% | -2% | 7 | 14 | 2% | 0%
Cc1ccc(C(OCC(C)(C)C[N+](C)(C)C)c2ccccc2)cc1 (stereo not drawn) | 1.3µM* | ? | 0 | 14 | . | 2%
CCCC(C(=O)NC1CCCC1)N(C(=O)c1snc(C(N)=O)c1N)c1ccc(OCC)cc1 (stereo not drawn) | ? | 8% | -5 | -10 | 7% | 2%
COc1ccc(-c2nc3cccc(C)n3c2NCC2CCCO2)cc1O (stereo not drawn) | 22% | 46% | 8.1* | 46* | -2% | -1%
CCOc1ccc(N2CC(C(=O)Nc3nnc(Cc4ccc(OC)cc4)s3)CC2=O)cc1 (stereo not drawn) | -82% | -4% | 5 | -3 | -2% | -2%
COc1ccccc1CNC(=O)C(NC(=O)c1ccc(C)cc1)C(C)C (stereo not drawn) | 3% | ? | -2 | -13 | . | -2%
CCc1cccc(C)c1NC(=S)N(Cc1cccnc1)Cc1ccco1 | ? | 12µM* | 0 | -10 | -8% | -21%
COc1cccc2c1OCC(CN1CCN(CCC(C)C)C(CCO)C1)=C2 (stereo not drawn) | -15% | ? | -3 | 1 | 1% | 1%
CC(=O)Nc1ccc(S(=O)(=O)/N=C2\C(=O)c3ccccc3C([O-])=C2n2cc[n+](-c3ccccn3)c2)cc1 | 1.5µM* | 4.7µM* | 9 | 31 | 0% | -1%
CCN1C[C@@H]2[C@@H]3C(=O)N(Cc4ccccc4)C(=O)[C@@H]3[C@](Cc3ccccc3)(C(=O)OC)N2C1=NC | . | . | . | . | . | -18%
O=C(/C=C/c1c(F)cccc1Cl)N1CCOCC1 | 86% | 59% | 48* | 51* | 6% | -3%
CC(C)(C)c1ccc(-n2ncc3c2CCCC3NC(=O)CCN2CCCO2)cc1 (stereo not drawn) | -25% | 16% | 12 | -6 | 5% | 3%
CCC(c1n[nH]c(=S)n1-c1ccccc1)N(C)C (stereo not drawn) | 12% | -6% | -4 | -8 | -8% | -3%
CCOc1ccc(N(CC(=O)NC2CCCC2)C(=O)c2ccc(C)s2)cc1 | -22% | 34% | -6 | -2 | -19% | -5%
COc1ccc(NC(=O)c2cccnc2NCCc2ccccc2)cc1 | ? | 1.5µM* | 8 | 8 | -6% | 10%
O=C(O)c1ccc(COc2ccc3c(c2)CCC3)cc1 | 101% | 152% | 25* | 54* | -57% | -2%
C[C@@H](N)[C@@H](O)c1ccc(O)c(O)c1 | 0% | 0.6µM* | . | . | . | .
Cc1ccc(NC(=O)CN(C)CC(=O)Nc2ccccc2Oc2ccccc2)cc1 | ? | -13% | -2 | -19 | . | -1%
N#CCCn1nc(-c2ccc([N+](=O)[O-])cc2)cc1Nc1ccccc1NC(=O)C(F)(F)F | 10µM* | 10µM* | 7 | 3 | -3% | -5%
C=CCNC1=C2C[C@@H](C)C[C@H](OC)[C@H](O)[C@@H](C)/C=C(\C)[C@H](OC(N)=O)[C@@H](OC)/C=C\C=C(/C)C(=O)NC(=CC1=O)C2=O | 0.6µM* | 11µM* | . | . | . | .
O=C(COc1ccc2ccccc2c1Br)N1CCCCC1 | 88% | 16% | 62* | 89* | -19% | -4%
COc1ccc(Cn2c(-c3ccc(C)cc3)nc3c(c(=O)c4ccccc4n3C)c2=O)cc1 | 13µM* | ? | -5 | -11 | 7% | -5%
COc1ccc(C2CC(=O)c3cnc(NC(=O)c4ccccc4OC)nc3C2)c(OC)c1 (stereo not drawn) | ? | 9.3µM* | -1 | 6 | -61% | -13%
SMILES | Pf growth 48h | Pf growth 96h | CHX counter | Shiga toxin inh | NS1 function inh | SARS PLpro yeast
Cc1cc(N2CCN(C)CC2)nc2ccc(NC(=O)CCC3CCCC3)cc12 | ? | ? | -4 | -8 | -5% | -4%
COc1ccc(NC(=O)CCN2CCOCC2)c(OC)c1 | -42% | 12% | 6 | 5 | 12% | -1%
COc1cccc(C(=O)Nc2ncc3c(n2)CC(C)CC3=O)c1 (stereo not drawn) | 13% | 6% | 40* | 71* | -5% | -6%
CCCCn1c(-c2ccccc2C)nc2cc3[nH]c(=O)c(C(C)C)nc3cc21 | ? | ? | 0 | -2 | 0% | 2%
CCOc1ccccc1NC(=S)N1CCN(c2nc(-c3cccc(OC)c3)cs2)CC1 | ? | 22% | 13 | 47 | 22% | 6%
Cc1cc(C)n(CC(O)Cn2c3ccc(Cl)cc3c3cc(Cl)ccc32)c(=O)n1 (stereo not drawn) | ? | . | -2 | -18 | 25% | -2%
Cc1ccc(NC(=O)Nc2cc(C)on2)cc1 | 390% | ? | 47* | 75* | . | 1%
CSCCC(NC(=O)c1cc(C)oc1C)C(=O)O (stereo not drawn) | 2% | . | -2 | -20 | 4% | 6%
COc1cc(OC)c(C2C(C(=O)O)c3ccccc3C(=O)N2C)cc1OC (stereo not drawn) | 3% | 15µM* | 11 | -3 | 7% | 3%
CCOc1ccc(N(CC(=O)N/N=C/c2ccc(OC(C)C)cc2)S(C)(=O)=O)cc1 | 10% | 7% | 8 | 12 | -10% | 14%
CCOC(=O)c1c(NC(=S)NC)sc2c1CC(C)(C)SC2 | 4.1µM* | -102% | -5 | -9 | 1% | 16%
N#Cc1ccc(C(=O)N2CCN(C(=O)C3CCCO3)CC2)cc1 (stereo not drawn) | ? | -8% | . | . | . | -1%
O=c1c2ccccc2nc(/C=C/c2ccc(O)c(O)c2)n1-c1ccccc1 | ? | -22% | 7 | 10 | 13% | -6%
Cc1ccc(C2CC(c3cccs3)=NN2C(=O)CSC2=NCCS2)cc1 (stereo not drawn) | 10µM* | 12µM* | -3 | -7 | -18% | -3%
CC1CN(c2nc3ccccc3nc2C(C#N)C(=O)OC2CCCCC2)CC(C)O1 (stereo not drawn) | 2.1µM* | ? | 1 | 1 | -156% | 2%
COc1ccc(-n2nc(C(=O)NCC(=O)N3CCN(c4ccccc4F)CC3)c3ccccc3c2=O)cc1 | 3% | 45% | 6 | 24 | 9% | 2%
COc1ccc(CCNC(=O)Cn2c(=O)n(-c3ccc(C)c(F)c3)c(=O)c3sccc32)cc1OC | -2% | 37% | 9 | 6 | . | 1%
CC1CCN(S(=O)(=O)c2ccc(C(=O)N3CCOCC3)cc2)CC1 | -27% | ? | -2 | -9 | 7% | -2%
C/C(CC(=O)Nc1ccc(N(C)C)cc1)=N\NC(=O)c1ccc(C(C)(C)C)cc1 | -7% | 4.1µM* | 6 | -11 | 12% | -5%
CN1/C(=C\C=[N+](C)c2ccccc2)C(C)(C)c2ccccc21 | 0.41µM* | 2.1µM* | 1 | -13 | -7% | -1%
